For orientation: AC50 means the midpoint of the concentration-response curve, whichever way the signal moves.

Activity calls are given as the source filed them. How the source made its calls: active means hit-call score of the fitted dose curve at least 0.9, where 1 is the maximum; inactive means score below 0.9.

Chain of CYP2C9, CYP2C9 (gene 1559) (P11712 whole entry, looked up): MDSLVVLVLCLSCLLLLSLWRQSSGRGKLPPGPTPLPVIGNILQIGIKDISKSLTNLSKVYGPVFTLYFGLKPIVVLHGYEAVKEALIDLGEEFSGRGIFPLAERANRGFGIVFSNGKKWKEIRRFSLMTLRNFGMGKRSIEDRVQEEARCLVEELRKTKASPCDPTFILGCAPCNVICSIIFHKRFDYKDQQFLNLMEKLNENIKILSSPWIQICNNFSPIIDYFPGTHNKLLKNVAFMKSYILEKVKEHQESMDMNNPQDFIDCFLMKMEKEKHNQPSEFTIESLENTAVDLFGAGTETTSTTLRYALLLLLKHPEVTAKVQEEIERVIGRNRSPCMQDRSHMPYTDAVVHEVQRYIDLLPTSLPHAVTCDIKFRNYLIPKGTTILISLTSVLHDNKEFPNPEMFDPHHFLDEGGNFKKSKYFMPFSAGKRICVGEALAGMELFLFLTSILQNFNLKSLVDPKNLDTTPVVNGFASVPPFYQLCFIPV

The target in this experiment is CYP2C9, CYP2C9 (gene 1559) (UniProt P11712). The experiment can be described thus: ERF_FR_ADME_hCYP2C9: Eurofins (ERF) CYP450-related Enzyme Activity (ADME) Assay for CYP2C9. The procedure:
ERF_FR_ADME_hCYP2C9 is a biochemical, single-readout assay that uses extracted gene-proteins in a cell-free assay. Measurements were taken 0.66 hour after chemical dosing in a 96-well plate. See CYP2C9 inhibition (recombinant, MFC substrate).ERF_FR_ADME_hCYP2C9 is an assay component calculated from the ERF_FR_ADME_hCYP2C9 assay. It is designed to measure enzyme activity using a type of enzyme reporter as detected by fluorescence intensity of HFC with fluorimetry technology.Data from the assay component ERF_FR_ADME_hCYP2C9 was analyzed at the assay endpoint, ERF_FR_ADME_hCYP2C9, in the positive analysis fitting direction relative to acetonitrile as the negative control and baseline of activity. Using a type of enzyme reporter, loss-of-signal activity can be used to understand changes in enzymatic activity as they relate to gene CYP2C9. To generalize the intended target to other relatable targets, this assay endpoint is annotated to the cyp intended target family, where the subfamily is steroidogenesis-related.
Human cells are incubated for 15 minutes at 37C with Diclofenac as substrate and Sulfaphenazole as control inhibitor. Test Sample Requirements: Minimum for 1) Screen: 25 ul of 10 mM stock -OR- 1 mg (pre-weighed) for 10 uM final testing. 2) Dose Response: 60 ul of 10 mM stock -OR- 1 mg (pre-weighed). […]
On to `O=C(/C=C/c1ccc(O)cc1)CC(=O)/C=C/c1ccc(O)cc1`, for which the AC50 was 0.502 µM (active).
